Measured values from PubChem BioAssay (Tox21).
Where “and” joins values, the source holds several entries; their conditions need not be identical. Equal values may be shown once. A structure can be active in one record and inactive in another. Calls of active or inactive are those of the source. Entries that show only a call come without a potency. Unless noted, calls follow the shape of the dose curve; as a rule, active = well fitted curve in the direction sought with a large enough effect in the repeat runs; inconclusive = weak or mixed curves; inactive = no such curve, though single readings can be large; an effect the other way counts as inactive or inconclusive.

Tests used:
[1] = qHTS assay to test for compound auto fluorescence at 535 nm (green) in HEK293 cells (AID 720680)
[2] = qHTS assay to test for compound auto fluorescence at 460 nm (blue) in HEK293 cell free culture (AID 720681)
Summary of the method: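 Test compounds were pinned into cell-free culture medium (DMEM with 10% FBS) and fluorescence was read directly at Ex/Em 405/460 nm. Signals were expressed as fluorescence equivalents of triamterene, with DMSO vehicle as control.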

[3] = qHTS assay to test for compound auto fluorescence at 535 nm (green) in HEK293 cell free culture (AID 720682)
Summary of the method: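 Compounds were pin-transferred into cell-free DMEM with 10% FBS, and green fluorescence was read at excitation 485 nm and emission 535 nm. Intensities were expressed as fluorescein-equivalent values.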

[4] = qHTS assay to test for compound auto fluorescence at 590 nm (red) in HEK293 cell free culture (AID 720683)
Summary of the method: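 Tox21 10K library compounds were pinned into cell-free DMEM with 10% FBS and fluorescence was read at excitation 540 nm. Activity is expressed as Rose Bengal sodium equivalency.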

[5] = qHTS assay to test for compound auto fluorescence at 590 nm (red) in HepG2 cell free culture (AID 720684)
Summary of the method: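 Measured in medium alone (MEM containing 10% FBS) following pintool addition of compound; emission at 590 nm with 540 nm excitation, referenced to Rose Bengal sodium.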

[6] = qHTS assay to test for compound auto fluorescence at 460 nm (blue) in HepG2 cell free culture (AID 720685)
Summary of the method: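 Compound (23 nL) or DMSO pinned into cell-free MEM with 10% FBS; blue fluorescence read at 405/460 nm excitation/emission, expressed as auto-fluorescence equivalency to triamterene.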

[7] = qHTS assay to test for compound auto fluorescence at 535 nm (green) in HepG2 cell free culture (AID 720686)
[8] = qHTS assay to test for compound auto fluorescence at 460 nm (blue) in HepG2 cells (AID 720687)
Summary of the method: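 Cells (2,000/well in MEM with 10% FBS) attached overnight at 37 C, then were exposed to compound or DMSO for 1 hr at 37 C, 5% CO2. Fluorescence read at Ex/Em 405/460 nm, expressed as triamterene-equivalent signal.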

[9] = molecular target: Glucocorticoid receptor (Homo sapiens) (UniProt P04150); assay: qHTS assay to identify small molecule agonists of the glucocorticoid receptor (GR) signaling pathway (AID 720691; active = well fitted activation curve with a large enough effect in the signal ratio in the repeat runs, not every such curve was filed as active; inconclusive = weak or mixed curves, or effect the other way; inactive = no such curve, though single readings can be large or run the other way; the % refers to the signal ratio; also: potency is read from the fitted curve at half-maximal effect); details: GR-bla HeLa, beta-lactamase reporter ratio, 18 h; activation: at 62.4 µM (top of the series)
Glucocorticoid receptor (Homo sapiens), sequence (P04150 whole entry, looked up): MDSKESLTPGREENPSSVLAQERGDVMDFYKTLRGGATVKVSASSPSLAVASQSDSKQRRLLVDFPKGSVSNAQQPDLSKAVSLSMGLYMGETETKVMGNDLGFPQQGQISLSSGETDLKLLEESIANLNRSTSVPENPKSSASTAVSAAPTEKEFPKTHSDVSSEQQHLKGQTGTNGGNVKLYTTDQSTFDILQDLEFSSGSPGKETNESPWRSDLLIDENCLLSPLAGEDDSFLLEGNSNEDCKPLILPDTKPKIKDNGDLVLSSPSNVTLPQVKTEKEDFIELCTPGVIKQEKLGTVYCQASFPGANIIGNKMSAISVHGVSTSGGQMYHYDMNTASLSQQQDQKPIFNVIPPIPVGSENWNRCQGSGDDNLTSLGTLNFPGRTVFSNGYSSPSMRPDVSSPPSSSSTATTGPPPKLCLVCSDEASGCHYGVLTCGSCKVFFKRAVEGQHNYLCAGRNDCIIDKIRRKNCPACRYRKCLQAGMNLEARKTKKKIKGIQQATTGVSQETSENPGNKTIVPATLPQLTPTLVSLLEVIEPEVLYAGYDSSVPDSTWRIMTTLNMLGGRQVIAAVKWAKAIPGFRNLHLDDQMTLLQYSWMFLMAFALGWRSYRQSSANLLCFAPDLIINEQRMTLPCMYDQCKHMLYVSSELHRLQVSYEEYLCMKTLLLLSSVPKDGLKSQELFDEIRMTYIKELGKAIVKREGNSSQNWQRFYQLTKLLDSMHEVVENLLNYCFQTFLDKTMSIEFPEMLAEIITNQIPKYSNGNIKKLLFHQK
Summary of the method: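 Beta-lactamase reporter activity, read as fluorescence intensity, was measured in GR-bla HeLa cells exposed to compounds for 18 h at 37 C and then loaded with LiveBLAzer B/G FRET substrate for 2 h at room temperature.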

[10] = molecular target: Glucocorticoid receptor (Homo sapiens) (UniProt P04150); assay: qHTS assay to identify small molecule antagonists of the glucocorticoid receptor (GR) signaling pathway (AID 720692; active = well fitted inhibition curve with a large enough effect in the signal ratio in the repeat runs, not every such curve was filed as active; inconclusive = weak or mixed curves, or effect the other way; inactive = no such curve, though single readings can be large or run the other way; the % refers to the signal ratio)
Summary of the method: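 Fluorescence from cleaved LiveBLAzer B/G FRET substrate reports GRE-driven beta-lactamase in HeLa cells; compounds are tested against 5 nM dexamethasone (final) over 18 h at 37 C, substrate incubation 2 h at room temperature.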

[11] = qHTS assay to identify small molecule antagonists of the glucocorticoid receptor (GR) signaling pathway - cell viability counter screen (AID 720693); also: nearly all actives have a fitted effect of over 55% in size
[12] = qHTS assay for identifying genotoxic compounds that show differential cytotoxicity against isogenic chicken DT40 cell lines with known DNA damage response pathways - wild type cell line (AID 743012); also: nearly all actives have a fitted effect of over 60% in size; also: potency is read from the fitted curve at half-maximal effect
Summary of the method: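 Quantitative HTS on parental DT40 cells: 40 h compound treatment at 37 C/5% CO2, with viability then determined by CellTiter-Glo luminescence. Values serve as the DNA repair-proficient reference for differential cytotoxicity.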

[13] = qHTS assay for identifying genotoxic compounds that show differential cytotoxicity against isogenic chicken DT40 cell lines with known DNA damage response pathways - Rev3 mutant cell line (AID 743014); also: nearly all actives have a fitted effect of over 55% in size; also: potency is read from the fitted curve at half-maximal effect
[14] = qHTS assay for identifying genotoxic compounds that show differential cytotoxicity against isogenic chicken DT40 cell lines with known DNA damage response pathways - Rad54/Ku70 mutant cell line (AID 743015); also: nearly all actives have a fitted effect of over 60% in size; also: potency is read from the fitted curve at half-maximal effect
[15] = qHTS assay to identify small molecule antagonists of the androgen receptor (AR) signaling pathway - cell viability counter screen (AID 743033; also: nearly all actives have a fitted effect of over 45% in size)
[16] = qHTS assay to identify small molecule antagonists of the androgen receptor (AR) signaling pathway using the MDA cell line - cell viability counter screen (AID 743041; also: nearly all actives have a fitted effect of over 45% in size)
Summary of the method: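 Viability counter screen run alongside the AR antagonist reporter: cells seeded 5 h before compound, R1881 added, 16 h incubation at 37C without CO2, fluorescent CellTiter-Fluor signal quantified.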

[17] = molecular target: Androgen receptor (Homo sapiens) (UniProt P10275); assay: qHTS assay to identify small molecule antagonists of the androgen receptor (AR) signaling pathway (AID 743035; active = well fitted inhibition curve with a large enough effect in the signal ratio in the repeat runs, not every such curve was filed as active; inconclusive = weak or mixed curves, or effect the other way; inactive = no such curve, though single readings can be large or run the other way; the % refers to the signal ratio)
Androgen receptor (Homo sapiens), sequence (P10275 whole entry, looked up): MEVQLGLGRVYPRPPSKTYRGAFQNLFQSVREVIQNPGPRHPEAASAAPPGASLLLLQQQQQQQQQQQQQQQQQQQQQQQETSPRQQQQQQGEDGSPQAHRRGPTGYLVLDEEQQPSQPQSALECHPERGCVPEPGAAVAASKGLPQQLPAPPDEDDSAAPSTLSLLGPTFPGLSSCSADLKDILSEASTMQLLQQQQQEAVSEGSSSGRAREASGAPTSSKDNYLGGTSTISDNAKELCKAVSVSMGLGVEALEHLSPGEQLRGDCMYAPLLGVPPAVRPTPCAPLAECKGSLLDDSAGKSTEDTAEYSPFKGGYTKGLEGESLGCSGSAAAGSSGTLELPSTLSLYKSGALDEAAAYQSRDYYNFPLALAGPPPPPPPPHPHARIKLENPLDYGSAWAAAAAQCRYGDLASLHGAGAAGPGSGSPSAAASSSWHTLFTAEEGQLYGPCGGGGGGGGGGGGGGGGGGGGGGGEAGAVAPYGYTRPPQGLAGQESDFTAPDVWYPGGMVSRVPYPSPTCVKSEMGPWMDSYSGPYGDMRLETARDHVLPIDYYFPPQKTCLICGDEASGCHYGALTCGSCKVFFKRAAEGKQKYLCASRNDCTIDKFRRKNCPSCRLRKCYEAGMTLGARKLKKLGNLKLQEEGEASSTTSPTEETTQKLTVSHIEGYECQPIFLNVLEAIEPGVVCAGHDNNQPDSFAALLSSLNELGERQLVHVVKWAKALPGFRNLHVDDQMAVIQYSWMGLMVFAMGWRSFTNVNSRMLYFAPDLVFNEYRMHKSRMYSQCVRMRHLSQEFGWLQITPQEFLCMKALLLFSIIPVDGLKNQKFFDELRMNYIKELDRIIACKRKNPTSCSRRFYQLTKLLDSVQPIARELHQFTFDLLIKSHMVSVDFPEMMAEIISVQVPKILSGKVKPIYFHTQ
Summary of the method: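 Cell line: GeneBLAzer AR-UAS-bla GripTite (HEK293). Stimulus: R1881 added after compound. Exposure: 16 h, 37C, 5% CO2. Readout: LiveBLAzer B/G FRET fluorescence after 2 h at room temperature.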

[18] = molecular target: Androgen receptor (Homo sapiens) (UniProt P10275); assay: qHTS assay to identify small molecule agonists of the androgen receptor (AR) signaling pathway (AID 743036; active = well fitted activation curve with a large enough effect in the signal ratio in the repeat runs, with a control signal flat, not every such curve was filed as active; inconclusive = weak or mixed curves, or effect the other way; inactive = no such curve, though single readings can be large or run the other way; the % refers to the signal ratio)
Summary of the method: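 Activation was read as beta-lactamase FRET signal from LiveBLAzer B/G substrate, added for 2 h at room temperature. Before that, GeneBLAzer AR-UAS-bla GripTite (HEK293) cells had 16 h compound exposure at 37C.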

[19] = molecular target: Androgen receptor (Homo sapiens) (UniProt P10275); assay: qHTS assay to identify small molecule agonists of the androgen receptor (AR) signaling pathway using the MDA cell line (AID 743040; also: nearly all actives have a fitted effect of over 20% in size)
Summary of the method: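 Luminescence from ONE-Glo, read after 30 min at room temperature, reflects MMTV-driven luciferase in MDA-kb2 cells (AR- and GR-responsive). Treatment lasted 16 h at 37C, 0% CO2.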

[20] = molecular target: Androgen receptor (Homo sapiens) (UniProt P10275); assay: qHTS assay to identify small molecule antagonists of the androgen receptor (AR) signaling pathway using the MDA cell line (AID 743042; also: nearly all actives have a fitted effect of over 55% in size)
Summary of the method: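 MDA-kb2 cells (human breast carcinoma, stably carrying an MMTV-luciferase reporter responsive to AR and GR) were plated at 3,000 cells/well and preincubated 5 hr at 37C, then given compound plus R1881 agonist for 16 h. ONE-Glo luminescence was read.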

Structure (SMILES)	outcome [1]	Potency [2]	outcome [3]	outcome [4]	outcome [5]	Potency [6]	Potency [7]	Potency [8]	Potency [9]	Potency [10]	Potency [11]	Potency [12]	Potency [13]	Potency [14]	Potency [15]	Potency [16]	Potency [17]	Potency [18]	Potency [19]	Potency [20]
C=CC[N@@+]12CC[C@@]34c5ccccc5N5/C=C6/[C@H]7C[C@H]8[C@@]9(CC[N@@+]8(CC=C)C/C7=C/CO)c7ccccc7N(/C=C(/[C@@H](C[C@@H]31)/C(=C\CO)C2)[C@H]54)[C@@H]69	inactive	inactive	inactive	inactive	inactive	inactive	inactive	inactive	inactive	inactive	inactive	inactive	inactive	inactive	inactive	inactive	–	–	–	–
Cc1c(N)nc([C@H](CC(N)=O)NC[C@H](N)C(N)=O)nc1C(=O)N[C@H](C(=O)N[C@H](C)[C@@H](O)[C@H](C)C(=O)N[C@H](C(=O)NCCc1nc(-c2nc(C(=O)NCCCCN=C(N)N)cs2)cs1)[C@@H](C)O)[C@@H](O[C@@H]1O[C@@H](CO)[C@@H](O)[C@H](O)[C@@H]1O[C@H]1O[C@H](CO)[C@@H](O)[C@H](OC(N)=O)[C@@H]1O)c1cnc[nH]1	inactive	inactive	inactive	inactive	inactive	inactive	inactive	inactive	848 nM [inconclusive] (active) and inactive	inactive	inactive	4.22 µM (active) and 1.5 µM (active)	1330 nM (active)	211 nM (active) and 37.6 nM (active)	inactive	inactive	–	–	–	–
CC1=C(/C=C/C(C)=C/C=C/C(C)=C/C=C/C=C(C)/C=C/C=C(C)/C=C/C2=C(C)CCCC2(C)C)C(C)(C)CCC1	inactive	inactive	inactive	inactive	inactive	inactive	inactive	inactive	inactive	inactive	inactive	inactive	inactive	inactive	inactive	–	inactive	inactive	inactive	inactive
CC(=O)OCC1=C(C(=O)O)N2C(=O)[C@@H](NC(=O)Cc3ccccc3)[C@H]2SC1	inactive	inactive	inactive	inactive	inactive	inactive	inactive	inactive	inactive	inactive	inactive	inactive	inactive	inactive	inactive	inactive	inactive	inactive	inactive	inactive
CCOc1ccc(S(=O)(=O)O)c2cccnc12	inactive	inactive	inactive	inactive	inactive	inactive	inactive	inactive	inactive	inactive	inactive	inactive	inactive	inactive	inactive	inactive	–	–	–	–
O=c1[nH]c(=O)n([C@H]2C[C@H](O)[C@@H](CO)O2)cc1/C=C/Br	inactive	inactive	inactive	inactive	inactive	inactive	inactive	inactive	inactive	inactive	inactive	inactive	inactive	inactive	inactive	–	–	–	–	–
